Reference: PubChem BioAssay
A number with no mark means an inactive call. Calls of active or inactive are those of the source. Cut-off read from the data, not from the text of the source: active = fold change permeability below about 0.7 or above about 1.3; inactive = in between.

test: modulators of brain endothelial barrier permeability, primary screen, cell-based, FITC-avidin fluorescence, HTS (AID 1963498); conditions: actives lie on both sides; note: test concentration not given here

Q: Which fold change permeability does the source give for `COC(=O)[C@H]1[C@H]2C[C@@H]3c4[nH]c5cc(OC)ccc5c4CCN3C[C@H]2C[C@@H](OC(=O)c2cc(OC)c(OC)c(OC)c2)[C@@H]1OC` here?
A: Its fold change permeability is 1.5 (active).

Q: Which fold change permeability does the source give for `N[C@H](C(=O)O)[C@H](Cc1ccccc1)C(=O)O` here?
A: The fold change permeability was 1.2.

Q: Which fold change permeability does the source give for `Oc1cc2c(cc1O)CN(C(=S)NCCc1ccc(Cl)cc1)CCC2` here?
A: Its fold change permeability is 1.8 (active).

Q: Which fold change permeability does the source give for `Cc1cc(C(=O)Cn2cc(C#N)ccc2=O)c(C)n1Cc1ccccc1` here?
A: Its fold change permeability is 1.7 (active).

Q: Which fold change permeability does the source give for `O=C(O)c1ccccc1Nc1ccccc1` here?
A: Its fold change permeability is 1.

Q: For `CCc1c(C)[nH]c2c1C(=O)C(CN1CCOCC1)CC2` (centres undefined), which fold change permeability is on record?
A: Its fold change permeability is 1.

Q: Which fold change permeability does the source give for `O=c1ccc2ccc(O)c(O)c2o1` here?
A: Its fold change permeability is 1.2.

Q: For `CCOC(=O)C1=C(C)NC(C)=C(C(=O)OC)C1c1cccc(Cl)c1Cl` (centres undefined), which fold change permeability is on record?
A: The fold change permeability was 1.2.

Q: Which fold change permeability does the source give for `O=C(O)c1ccc(-c2c[nH]c3ncc(-c4ccccc4)cc23)cc1C1CCCC1` here?
A: Its fold change permeability is 1.4 (active).

Q: For `COc1cc(O)cc(CCc2ccc(OC)c(O)c2)c1`, which fold change permeability is on record?
A: Its fold change permeability is 1.9 (active).

Q: For `CN1CCC(=C2c3ccccc3C=Cc3ccccc32)CC1`, which fold change permeability is on record?
A: Its fold change permeability is 1.1.

Q: For `Cc1cc(C(C)(C)C)cc(C)c1CC1=NCCN1`, which fold change permeability is on record?
A: Its fold change permeability is 2 (active).

Q: With `COc1ccc(S(=O)(=O)Nc2nc(-c3cccc([N+](=O)[O-])c3)cs2)cc1OC` as the molecule, how does the fold change permeability read?
A: The fold change permeability was 0.9.

Q: With `N=C(N)c1ccccc1` as the molecule, how does the fold change permeability read?
A: The fold change permeability was 0.9.

Q: For `CC(=O)C1=C(C)N(c2cccc(C(F)(F)F)c2)C(=O)N[C@@H]1c1ccc(C#N)nc1`, which fold change permeability is on record?
A: The fold change permeability was 1.1.

Q: With `CCN(c1nc(N)c(C(=O)N=C(N)N)nc1Cl)C(C)C` as the molecule, how does the fold change permeability read?
A: Its fold change permeability is 1.4 (active).

Q: For `CC(C)CN(C[C@@H](O)[C@H](Cc1ccccc1)NC(=O)O[C@H]1CO[C@H]2OCC[C@H]21)S(=O)(=O)c1ccc(N)cc1`, which fold change permeability is on record?
A: Its fold change permeability is 1.4 (active).

Q: For `CCOC(=O)Nc1ccc(NCc2ccc(F)cc2)nc1N`, which fold change permeability is on record?
A: The fold change permeability was 1.6 (active).

Q: With `N=c1nc(N2CCCCC2)cc(N)n1O` as the molecule, how does the fold change permeability read?
A: The fold change permeability was 0.9.

Q: Which fold change permeability does the source give for `O=c1c2ccccc2nc2n1CCc1c-2[nH]c2ccccc12` here?
A: The fold change permeability was 1.8 (active).

Q: Which fold change permeability does the source give for `OCc1ccc(-c2nn(Cc3ccccc3)c3ccccc23)o1` here?
A: Its fold change permeability is 2 (active).

Q: Which fold change permeability does the source give for `O=c1[nH]c(=O)n([C@H]2C[C@H](O)[C@@H](CO)O2)cc1Br` here?
A: The fold change permeability was 1.

Q: With `CC(C(=O)O)c1ccc(CC2CCCC2=O)cc1` (centres undefined) as the molecule, how does the fold change permeability read?
A: The fold change permeability was 1.5 (active).

Q: For `C1CCc2nnnn2CC1`, which fold change permeability is on record?
A: Its fold change permeability is 1.3 (active).

Q: For `COc1cc2nc(N3CCN(C(=O)c4ccco4)CC3)nc(N)c2cc1OC`, which fold change permeability is on record?
A: Its fold change permeability is 1.

Q: With `Cc1cc(N)c2ccccc2[n+]1CCCCCCCCCC[n+]1c(C)cc(N)c2ccccc21` as the molecule, how does the fold change permeability read?
A: Its fold change permeability is 1.6 (active).

Q: For `CN1[C@@H](CC(=O)c2ccccc2)CCC[C@H]1C[C@H](O)c1ccccc1`, which fold change permeability is on record?
A: Its fold change permeability is 1.3 (active).

Q: For `Cc1c(OCC(F)(F)F)ccnc1CS(=O)c1nc2ccccc2[nH]1` (centres undefined), which fold change permeability is on record?
A: Its fold change permeability is 1.6 (active).

Q: Which fold change permeability does the source give for `COc1ccc(Oc2c(Cl)cnn(C3c4ccccc4-c4ccccc43)c2=O)cc1` here?
A: Its fold change permeability is 1.4 (active).

Q: Which fold change permeability does the source give for `CC(N=C(NC#N)Nc1ccncc1)C(C)(C)C` (centres undefined) here?
A: The fold change permeability was 0.9.

Q: With `COc1cc(/C=C(\C#N)C(=O)Nc2nnc(C(F)(F)F)s2)ccc1OCc1ccc(C(F)(F)F)cc1C(F)(F)F` as the molecule, how does the fold change permeability read?
A: Its fold change permeability is 1.5 (active).

Q: For `O=C1CCC(c2ccc(-n3ccnc3)cc2)=NN1`, which fold change permeability is on record?
A: The fold change permeability was 1.1.

Q: Which fold change permeability does the source give for `O=C(O)C1CCNCC1` here?
A: Its fold change permeability is 1.2.

Q: With `CN1CCN(C2Cc3ccccc3Sc3ccc(Cl)cc32)CC1` (centres undefined) as the molecule, how does the fold change permeability read?
A: The fold change permeability was 1.2.

Q: For `CCN(CC)CCNC(=O)c1ccc(N)cc1`, which fold change permeability is on record?
A: Its fold change permeability is 0.8.

Q: With `O=S(=O)(c1cccc2c(Cl)cccc12)N1CCCNCC1` as the molecule, how does the fold change permeability read?
A: The fold change permeability was 1.1.

Q: With `COc1cc(NS(C)(=O)=O)ccc1Nc1c2ccccc2nc2ccccc12` as the molecule, how does the fold change permeability read?
A: The fold change permeability was 1.2.

Q: For `CC(C)=CCC/C(C)=C/CC/C(C)=C/CSc1ccccc1C(=O)O`, which fold change permeability is on record?
A: The fold change permeability was 1.4 (active).

Q: Which fold change permeability does the source give for `Cc1ccc(S(=O)(=O)/C=C/C#N)cc1` here?
A: The fold change permeability was 1.1.
